Laboratory results as given in PubChem BioAssay (EPA / NIEHS).
Active and inactive are the calls of the source. How the source made its calls: active means hit-call score of the fitted dose curve at least 0.9, where 1 is the maximum; inactive means score below 0.9.

Tests used:
[1] = ATG_GRE_CIS: Attagene CIS-FACTORIAL HepG2 Assay for human Glucocorticoid Response Elements (GRE) (AID 2282947); settings: HepG2 GRE cis-reporter, Attagene multiplex mRNA; actives raise or lower the signal
How it was run: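 Cells (HepG2) bearing transfected cis-promoter reporter transcription units were treated with chemical for 24 hours. Reporter mRNA was measured via RT-PCR with capillary electrophoresis, and activity was fitted in both directions relative to DMSO.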

[2] = ATG_ISRE_CIS: Attagene CIS-FACTORIAL HepG2 Assay for human Interferon Regulatory Factor 1 (IRF1) binding to an Interferon-Stimulated Response Element (ISRE) (AID 2282948); settings: HepG2 ISRE cis-reporter (Attagene), mRNA transcription readout; actives raise or lower the signal
How it was run: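 Endogenous transcription factor activity read as reporter transcript abundance via RT-PCR and capillary electrophoresis. HepG2 cells transiently transfected, 24 h chemical exposure. Gain or loss fitted against DMSO baseline.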

[3] = ATG_M_32_CIS: Attagene CIS-FACTORIAL HepG2 Assay for M32 Transcription Factor (Internal Marker) (AID 2282949); settings: HepG2 Attagene cis-factorial M32 reporter, mRNA; actives raise or lower the signal;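 further: background control marker of the multiplexed CIS panel rather than a real target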
How it was run: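 HepG2 human liver cells transiently transfected with cis-promoter-driven multiple reporter transcription units, dosed 24 h. Reporter mRNA quantified by RT-PCR, FAM-labelled primer extension, HpaI digest and capillary electrophoresis; bidirectional fit versus DMSO baseline.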

[4] = ATG_M_06_CIS: Attagene CIS-FACTORIAL HepG2 Assay for M06 Transcription Factor (Internal Marker) (AID 2282950); settings: HepG2 Attagene CIS-FACTORIAL M06 internal marker reporter; actives raise or lower the signal
How it was run: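 Terse: HepG2, transient MRTU transfection (FuGene 6), 24 h dosing; total RNA, oligo(dT) RT, PCR, FAM label, HpaI cut, capillary electrophoresis; bidirectional fit vs DMSO baseline; background-control endpoint.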

[5] = biological target: Hypoxia-inducible factor 1-alpha (Homo sapiens) (UniProt Q16665); assay: ATG_HIF1a_CIS: Attagene CIS-FACTORIAL HepG2 Assay for human Hypoxia Inducible Factor 1 (HIF1A) (AID 2282951); settings: HepG2 Attagene cis-factorial HIF1a reporter transcription; actives raise or lower the signal
Chain of Hypoxia-inducible factor 1-alpha (Homo sapiens) (Q16665 whole entry, looked up, the tested form may be a part): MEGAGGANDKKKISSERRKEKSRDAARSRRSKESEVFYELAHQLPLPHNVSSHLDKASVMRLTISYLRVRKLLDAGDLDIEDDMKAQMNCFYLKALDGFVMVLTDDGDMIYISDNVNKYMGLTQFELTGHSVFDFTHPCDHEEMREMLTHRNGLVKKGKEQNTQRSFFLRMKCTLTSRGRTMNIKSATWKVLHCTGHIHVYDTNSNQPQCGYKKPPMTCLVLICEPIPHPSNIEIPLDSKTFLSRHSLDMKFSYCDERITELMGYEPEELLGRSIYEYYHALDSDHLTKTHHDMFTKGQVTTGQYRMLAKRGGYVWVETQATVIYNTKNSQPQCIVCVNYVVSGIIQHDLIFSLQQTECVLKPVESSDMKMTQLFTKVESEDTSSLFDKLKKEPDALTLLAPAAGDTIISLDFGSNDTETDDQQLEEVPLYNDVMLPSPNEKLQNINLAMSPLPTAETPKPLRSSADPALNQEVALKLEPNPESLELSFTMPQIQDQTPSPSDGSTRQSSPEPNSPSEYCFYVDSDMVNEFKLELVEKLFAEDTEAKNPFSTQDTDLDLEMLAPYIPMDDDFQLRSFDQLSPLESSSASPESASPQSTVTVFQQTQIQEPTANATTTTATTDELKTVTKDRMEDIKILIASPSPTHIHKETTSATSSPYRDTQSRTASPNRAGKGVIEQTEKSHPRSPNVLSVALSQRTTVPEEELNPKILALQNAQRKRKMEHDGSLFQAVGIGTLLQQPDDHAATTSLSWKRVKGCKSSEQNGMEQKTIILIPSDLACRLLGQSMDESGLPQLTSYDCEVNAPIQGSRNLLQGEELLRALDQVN
How it was run: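 Transient MRTU transfection of human HepG2 liver cells, 24 h compound treatment, then total RNA isolation, oligo(dT) reverse transcription, PCR amplification, fluorescent labelling and capillary electrophoresis of reporter fragments. Gain or loss relative to DMSO.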

[6] = biological target: Hepatocyte nuclear factor 6 (Homo sapiens) (UniProt Q9UBC0); assay: ATG_HNF6_CIS: Attagene CIS-FACTORIAL HepG2 Assay for human Hepatocyte Nuclear Factor 6 (HNF6) (AID 2282952); settings: HepG2 Attagene cis-factorial HNF6 reporter transcription; actives raise or lower the signal
Chain of Hepatocyte nuclear factor 6 (Homo sapiens) (Q9UBC0 whole entry, looked up): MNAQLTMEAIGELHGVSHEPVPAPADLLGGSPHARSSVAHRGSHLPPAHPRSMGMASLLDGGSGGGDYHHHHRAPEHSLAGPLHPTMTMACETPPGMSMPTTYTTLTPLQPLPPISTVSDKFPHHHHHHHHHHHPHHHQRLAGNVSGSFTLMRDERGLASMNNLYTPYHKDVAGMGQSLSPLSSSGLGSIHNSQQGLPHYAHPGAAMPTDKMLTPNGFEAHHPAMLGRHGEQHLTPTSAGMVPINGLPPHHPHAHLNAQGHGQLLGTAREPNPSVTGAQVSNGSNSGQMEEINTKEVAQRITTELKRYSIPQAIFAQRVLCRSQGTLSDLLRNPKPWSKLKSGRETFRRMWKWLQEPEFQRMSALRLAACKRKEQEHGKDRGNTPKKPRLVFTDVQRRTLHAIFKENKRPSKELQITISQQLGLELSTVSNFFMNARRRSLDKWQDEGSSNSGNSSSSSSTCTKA
How it was run: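 Endogenous factor activity read in transiently transfected HepG2 via promoter-regulated reporter transcripts. RNA harvested 24 h post-dosing, reverse-transcribed, PCR-amplified, FAM-labelled, HpaI-digested and resolved by capillary electrophoresis; fitted in both directions against DMSO.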

[7] = biological target: Heat shock factor protein 1 (Homo sapiens) (UniProt Q00613); assay: ATG_HSE_CIS: Attagene CIS-FACTORIAL HepG2 Assay for human Heat Shock Transcription Factor 1 (HSE) (AID 2282953); settings: HepG2 HSE cis-reporter, Attagene RNA transcription; actives raise or lower the signal
Chain of Heat shock factor protein 1 (Homo sapiens) (Q00613 whole entry, looked up, the tested form may be a part): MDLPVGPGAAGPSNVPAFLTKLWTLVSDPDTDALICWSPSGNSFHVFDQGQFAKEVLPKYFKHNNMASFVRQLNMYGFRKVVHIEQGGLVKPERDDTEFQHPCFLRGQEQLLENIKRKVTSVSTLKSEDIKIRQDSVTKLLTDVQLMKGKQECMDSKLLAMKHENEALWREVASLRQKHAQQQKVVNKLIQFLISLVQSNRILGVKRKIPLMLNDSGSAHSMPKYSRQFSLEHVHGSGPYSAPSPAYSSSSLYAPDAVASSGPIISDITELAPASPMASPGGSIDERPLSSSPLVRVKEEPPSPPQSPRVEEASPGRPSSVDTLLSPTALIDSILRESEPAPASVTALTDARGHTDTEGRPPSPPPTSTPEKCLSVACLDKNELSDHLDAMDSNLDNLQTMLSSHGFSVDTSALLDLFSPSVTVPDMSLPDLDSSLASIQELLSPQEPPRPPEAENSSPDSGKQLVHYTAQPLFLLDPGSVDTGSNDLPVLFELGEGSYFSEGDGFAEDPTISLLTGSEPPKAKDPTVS
How it was run: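 Read-out: fluorescence of reporter-specific RT-PCR fragments separated by capillary electrophoresis. HepG2 carrying transfected cis-element reporter units; 24 h dosing; activity fitted in both directions relative to DMSO baseline.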

[8] = ATG_MRE_CIS: Attagene CIS-FACTORIAL HepG2 Assay for human Metal Responsive Element (MRE) (AID 2282954); settings: HepG2 MRE cis-reporter transcription, Attagene multiplex; actives raise or lower the signal
How it was run: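 Cells were transfected with cis-promoter reporter transcription units, then dosed for 24 h. RNA was reverse-transcribed, amplified, fluorescently labelled and resolved by capillary electrophoresis, and activity was fitted in both directions relative to DMSO.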

[9] = ATG_PBREM_CIS: Attagene CIS-FACTORIAL HepG2 Assay for human Phenobarbital-responsive Enhancer Module (PBREM) (AID 2282955); settings: HepG2 PBREM cis-reporter, Attagene multiplexed transcription; actives raise or lower the signal
How it was run: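 Endogenous transcription factors in human liver HepG2 cells drive a PBREM cis-element reporter, whose transcript level after 24 h treatment is quantified by RT-PCR with capillary electrophoresis; activity fitted in both directions against DMSO.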

[10] = biological target: Paired box protein Pax-6 (Homo sapiens) (UniProt P26367); assay: ATG_Pax6_CIS: Attagene CIS-FACTORIAL HepG2 Assay for human Paired Box 6 (PAX6) (AID 2282956); settings: HepG2 CIS-FACTORIAL PAX6 reporter transcription, RNA readout; actives raise or lower the signal
Chain of Paired box protein Pax-6 (Homo sapiens) (P26367 whole entry, looked up): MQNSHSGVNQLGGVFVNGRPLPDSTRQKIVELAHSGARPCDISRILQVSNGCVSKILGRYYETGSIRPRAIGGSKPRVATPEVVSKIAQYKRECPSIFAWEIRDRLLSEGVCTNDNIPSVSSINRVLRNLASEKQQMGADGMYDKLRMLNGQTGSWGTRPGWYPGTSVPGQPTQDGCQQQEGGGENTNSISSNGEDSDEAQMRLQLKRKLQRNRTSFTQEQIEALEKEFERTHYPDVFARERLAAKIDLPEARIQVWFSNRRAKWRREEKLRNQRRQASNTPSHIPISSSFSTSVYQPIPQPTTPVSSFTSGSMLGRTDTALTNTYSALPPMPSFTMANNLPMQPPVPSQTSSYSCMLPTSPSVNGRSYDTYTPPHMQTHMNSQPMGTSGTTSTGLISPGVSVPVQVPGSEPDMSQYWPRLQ
How it was run: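 Read-out is reporter transcript level, measured by RT-PCR with fluorescent primer extension and capillary electrophoresis after 24 h dosing of transfected HepG2 cells. Activity in either direction fitted relative to DMSO control.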

[11] = ATG_PXRE_CIS: Attagene CIS-FACTORIAL HepG2 Assay for human Pregnane X Receptor Element (PXRE) (AID 2282957); settings: HepG2 Attagene CIS-FACTORIAL PXRE reporter, mRNA; actives raise or lower the signal
How it was run: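 Reporter transcripts under endogenous PXR-responsive cis-regulation quantified from total RNA of transfected HepG2 cells 24 h post-dosing, via RT-PCR with fluorescent primer extension and capillary electrophoresis. Gain or loss of signal fitted against DMSO baseline.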

[12] = ATG_PPRE_CIS: Attagene CIS-FACTORIAL HepG2 Assay for human Peroxisome Proliferator-activated Response Element (PPRE) (AID 2282958); settings: HepG2 PPRE cis-element reporter, Attagene transcription factor profiling; actives raise or lower the signal
How it was run: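 HepG2, transient MRTU transfection (cis promoter elements, endogenous TFs). 24 h dosing. RNA → oligo(dT) RT → PCR → 6-FAM primer extension → HpaI digest → CE. Bidirectional fit vs DMSO.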

[13] = ATG_RORE_CIS: Attagene CIS-FACTORIAL HepG2 Assay for human RAR-related Orphan Receptor Element (RORE) (AID 2282959); settings: HepG2 Attagene cis-factorial RORE reporter, mRNA; actives raise or lower the signal
How it was run: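 Transient MRTU transfection of human HepG2 liver cells (FuGene 6); 24 h compound exposure; TriZol RNA, oligo(dT) RT, PCR, FAM labeling, HpaI cut, CE fragment analysis. DMSO = negative control/baseline.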

[14] = ATG_Sox_CIS: Attagene CIS-FACTORIAL HepG2 Assay for human SRY-box transcription factor (SOX) (AID 2282960); settings: HepG2 Attagene cis-factorial SOX reporter, mRNA; actives raise or lower the signal
How it was run: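 Endogenous factor activity in human liver HepG2 cells carrying transfected cis-regulated reporter units. RNA taken 24 h post-dose, reverse-transcribed, PCR-amplified and sized by capillary electrophoresis. Gain or loss of signal fitted relative to DMSO.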

[15] = biological target: Transcription factor Sp1 (Homo sapiens) (UniProt P08047); assay: ATG_Sp1_CIS: Attagene CIS-FACTORIAL HepG2 Assay for human Specificity Protein 1 (Sp1) (AID 2282961); settings: HepG2 Sp1 cis-reporter transcription, actives raise or lower the signal
Chain of Transcription factor Sp1 (Homo sapiens) (P08047 whole entry, looked up): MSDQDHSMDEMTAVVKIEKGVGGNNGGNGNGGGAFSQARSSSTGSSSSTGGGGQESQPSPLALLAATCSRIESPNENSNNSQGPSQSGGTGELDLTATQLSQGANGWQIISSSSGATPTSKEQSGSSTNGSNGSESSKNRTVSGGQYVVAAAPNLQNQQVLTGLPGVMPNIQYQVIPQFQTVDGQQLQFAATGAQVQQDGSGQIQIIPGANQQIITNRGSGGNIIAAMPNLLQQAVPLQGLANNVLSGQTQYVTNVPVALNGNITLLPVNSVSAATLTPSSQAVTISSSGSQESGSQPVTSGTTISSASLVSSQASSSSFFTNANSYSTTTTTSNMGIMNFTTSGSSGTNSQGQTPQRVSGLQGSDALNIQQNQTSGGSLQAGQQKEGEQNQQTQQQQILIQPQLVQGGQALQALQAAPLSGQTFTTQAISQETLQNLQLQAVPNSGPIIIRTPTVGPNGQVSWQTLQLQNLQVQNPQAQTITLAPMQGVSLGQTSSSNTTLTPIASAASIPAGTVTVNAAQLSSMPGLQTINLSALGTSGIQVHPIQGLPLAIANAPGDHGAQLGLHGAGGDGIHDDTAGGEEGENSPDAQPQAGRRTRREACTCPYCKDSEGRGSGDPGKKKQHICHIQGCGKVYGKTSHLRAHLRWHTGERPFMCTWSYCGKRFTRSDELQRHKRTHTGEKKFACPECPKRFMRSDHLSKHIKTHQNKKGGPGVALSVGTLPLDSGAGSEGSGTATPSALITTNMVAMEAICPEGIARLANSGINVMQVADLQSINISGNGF
How it was run: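 Transient MRTU-transfected HepG2, 24 h compound exposure. Total RNA → oligo(dT) RT → PCR of reporter → 6-FAM primer extension → HpaI digest → CE. Endpoint fitted both directions vs DMSO.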

[16] = ATG_SREBP_CIS: Attagene CIS-FACTORIAL HepG2 Assay for human Sterol Regulatory Element Binding (SREBP) (AID 2282962); settings: HepG2 Attagene cis-factorial SREBP reporter, mRNA; actives raise or lower the signal
How it was run: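 Endogenous SREBP activity read as cis-element-driven reporter transcript in transiently transfected HepG2, 24 h post-dosing; quantified via RT-PCR plus capillary electrophoresis of fluorescent fragments. Gain or loss of signal fitted relative to DMSO baseline.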

[17] = biological target: Signal transducer and activator of transcription 3 (Homo sapiens) (UniProt P40763); assay: ATG_STAT3_CIS: Attagene CIS-FACTORIAL HepG2 Assay for human Signal Transducer and Activator of Transcription 3 (STAT3) (AID 2282963); settings: HepG2, Attagene cis-factorial STAT3 reporter transcription; actives raise or lower the signal
Chain of Signal transducer and activator of transcription 3 (Homo sapiens) (P40763 whole entry, looked up): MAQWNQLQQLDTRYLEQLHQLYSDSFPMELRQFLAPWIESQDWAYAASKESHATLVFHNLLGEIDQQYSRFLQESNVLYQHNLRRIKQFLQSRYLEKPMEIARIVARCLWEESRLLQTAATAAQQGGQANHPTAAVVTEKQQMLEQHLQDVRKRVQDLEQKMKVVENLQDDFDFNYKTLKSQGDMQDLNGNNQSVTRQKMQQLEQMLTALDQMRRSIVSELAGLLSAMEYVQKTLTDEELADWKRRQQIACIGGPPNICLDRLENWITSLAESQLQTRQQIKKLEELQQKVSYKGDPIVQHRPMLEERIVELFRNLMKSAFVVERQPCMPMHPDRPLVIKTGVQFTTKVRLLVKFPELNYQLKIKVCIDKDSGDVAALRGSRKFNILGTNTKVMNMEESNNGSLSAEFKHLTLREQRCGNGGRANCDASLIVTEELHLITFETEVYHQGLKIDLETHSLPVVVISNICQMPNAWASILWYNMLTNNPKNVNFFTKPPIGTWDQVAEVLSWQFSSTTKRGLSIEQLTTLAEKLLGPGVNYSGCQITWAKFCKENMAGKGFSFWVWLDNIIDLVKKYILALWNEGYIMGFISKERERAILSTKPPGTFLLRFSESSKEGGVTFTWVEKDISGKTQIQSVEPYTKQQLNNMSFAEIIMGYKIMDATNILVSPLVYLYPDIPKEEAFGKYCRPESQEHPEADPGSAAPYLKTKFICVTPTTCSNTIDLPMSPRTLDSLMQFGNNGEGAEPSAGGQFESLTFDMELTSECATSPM
How it was run: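 HepG2, MRTU-transfected, 24 h dosing. RNA → RT → PCR → FAM label → HpaI → CE. Bidirectional fit vs DMSO.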

[18] = ATG_TA_CIS: Attagene CIS-FACTORIAL HepG2 Assay for human TA Basal Promoter (AID 2282964); settings: HepG2 Attagene CIS-factorial TA basal promoter reporter; actives raise or lower the signal
How it was run: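 Transfected HepG2, 24 h compound exposure; RNA → RT-PCR → FAM primer extension → HpaI cut → CE fluorescence. Gain/loss-of-signal fitted against DMSO negative control. Background-control readout.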

[19] = ATG_TCF_b_cat_CIS: Attagene CIS-FACTORIAL HepG2 Assay for human T-Cell-Factor with beta-catenin (TCF/b-cat) (AID 2282965); settings: HepG2 TCF/beta-catenin cis-reporter transcription, actives raise or lower the signal
How it was run: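 HepG2 cells transiently transfected with multiple cis-promoter-regulated reporter transcription units, so endogenous transcription factor activity is measured. Reporter mRNA read 24 hours after dosing by RT-PCR, fluorescent labelling and capillary electrophoresis; bidirectional fitting against DMSO.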

[20] = biological target: Bile acid receptor (Homo sapiens) (UniProt Q96RI1); assay: ATG_IR1_CIS: Attagene CIS-FACTORIAL HepG2 Assay for human Nuclear Receptor Subfamily 1 Group H Member 4 (NR1H4), IR1 submotif (AID 2282946); settings: IR1 reporter transcription, actives raise or lower the signal
Chain of Bile acid receptor (Homo sapiens) (Q96RI1 whole entry, looked up): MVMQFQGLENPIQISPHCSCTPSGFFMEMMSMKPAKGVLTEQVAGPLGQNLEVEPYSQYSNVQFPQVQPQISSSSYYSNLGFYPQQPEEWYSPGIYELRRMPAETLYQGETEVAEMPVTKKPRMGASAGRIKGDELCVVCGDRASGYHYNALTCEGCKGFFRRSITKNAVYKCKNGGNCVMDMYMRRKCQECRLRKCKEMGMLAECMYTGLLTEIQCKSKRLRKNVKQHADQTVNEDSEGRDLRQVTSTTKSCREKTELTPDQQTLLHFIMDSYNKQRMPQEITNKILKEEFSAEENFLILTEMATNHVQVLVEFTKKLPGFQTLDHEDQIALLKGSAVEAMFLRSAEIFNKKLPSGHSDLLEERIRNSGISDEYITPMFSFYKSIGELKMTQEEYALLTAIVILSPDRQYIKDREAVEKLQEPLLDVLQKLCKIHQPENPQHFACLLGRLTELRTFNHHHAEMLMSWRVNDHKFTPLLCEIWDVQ
How it was run: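 Readout: reporter transcript levels by RT-PCR with fluorescent capillary electrophoresis, from HepG2 cells transiently transfected with multiplexed cis-regulated reporters and dosed 24 h. Gain- or loss-of-signal fitted versus DMSO negative control.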

Measured: AC50

CCCC(=O)OCC
active: [5] 0.171 µM
not listed: [20]
inactive: all other assays above

CCCCCCc1ccc(O)cc1O
active: [2] 55.7 µM | [5] 50.7 µM | [8] 54.1 µM | [10] 51.1 µM | [13] 42 µM | [19] 47.8 µM
not listed: [12] | [14] | [20]
inactive: all other assays above

CCCN(C1CCN(C(=O)C2CCNCC2)CC1)[C@@H]1CCc2ccc(OC)cc2C1
active: [2] 90.6 µM | [9] 157 µM | [11] 100 µM | [15] 177 µM | [19] 113 µM
not listed: [8] | [20]
inactive: all other assays above

CCC(C)(C)C(=O)O[C@H]1C[C@@H](C)C=C2C=C[C@H](C)[C@H](CC[C@@H]3C[C@@H](O)CC(=O)O3)[C@H]21
active: [16] 0.0317 µM
not listed: [11] | [20]
inactive: all other assays above

Cc1c(-c2cccnc2)c2ccccc2n1CCCCC(=O)O
active: [12] 5.71 µM
not listed: [1] | [8] | [14]
inactive: all other assays above

Nc1ccc(Nc2ccccc2)cc1
not listed: [12] | [20]
inactive: all other assays above

COC(=O)CC(=O)OC
not listed: [13] | [14] | [20]
inactive: all other assays above
